From PubChem BioAssay
Calls of active or inactive are those of the source. Cut-off read from the data, not from the text of the source, unless noted: active = inhibition above about 31%; inactive = the rest.

Test: yeast transport mutant growth inhibition pilot in 384-well plates, post-Golgi transport modulator project (AID 636)
Details: absorbance 615 nm, about 18 h, hits give high values

inhibition, inactive:
O=C(CCN1CCOCC1)Nc1ccc2c(c1)CCC2 -5.26%
COc1ccccc1-c1nc(C(F)(F)F)c(OC)o1 -1.97%
Nc1c(C(=O)NCCN2CCOCC2)c2nc3ccccc3nc2n1-c1ccc2c(c1)OCO2 -6.27%
COc1cccc(C(=O)Nc2ccc(NC(=O)C(C)(C)C)cn2)c1 2.34%
CCOC(=O)N1CCN(C(=O)Nc2ccc3oc(C)nc3c2)CC1 -2.63%
CCOC(=O)c1nn(-c2sc(C(=O)OC)c(C)c2C(=O)OC)cc1O -1.82%
CCOC(=O)C1=C(C)N(C)C(C)=C(C(=O)OCC)C1c1cccnc1 0.79%
O=C(Nc1ccc2c(c1)OCO2)OCc1ccccc1 -4.4%
Cn1c(=O)[nH]c(=O)c2c1nc(NCCCn1ccnc1)n2Cc1cccc(Br)c1 -5.47%
Cn1c(=O)[nH]c(=O)c2c1nc(N1CCNCC1)n2Cc1cccc2ccccc12 -1.56%
COc1ccccc1N(CN1CCCC1=O)C(=O)c1c(F)cccc1Cl -5.2%
CCOC(=O)C1CCCN(C(=O)c2cccs2)C1 (stereo not given) -6.18%
CCCCn1c(SCc2cccnc2)nc2c1c(=O)n(C)c(=O)n2C -7.76%
O=C(CCCNS(=O)(=O)c1ccccc1)NCc1ccco1 -4.67%
Cc1ccc(-c2[nH]nc3c2C(c2ccoc2)C(C#N)=C(N)O3)cc1C (stereo not given) -1.45%
CSc1nsc(SCC(=O)N2CCc3ccccc32)n1 -6.05%
Cc1ccc(NC(=O)CC2Nc3ccccc3NC2=O)cc1Cl (stereo not given) -1.17%
COC(=O)c1c(C(=O)OC)n(CCCN)c2ccc(C)cc12 -0.52%
OCCn1c(CSc2nnc(-c3ccco3)n2-c2ccccc2)nc2ccc(Cl)cc21 -5.45%
Cc1c(O)c(CN2CCCC(C)C2)cc2c3c(c(=O)oc12)CCC3 (stereo not given) -6.97%
Clc1ccccc1-c1nnc2sc(-c3ccccn3)nn12 -1.97%
CCCn1c(=N)n(CCOc2ccc(OC)cc2)c2ccccc21 -6.05%
COC(=O)c1c(N)sc(C(=O)N2CCOCC2)c1C -0.4%
CC(C(N)=O)N1C(=O)C2C3C=CC(C3)C2C1=O (stereo not given) -1.6%
Cn1c(-c2ccc(F)cc2)cnc1NCc1ccccc1 -3.03%
O=C(CCCn1c(=O)c2sccc2n(CC(=O)NCc2ccco2)c1=O)NCc1ccco1 -2.86%
O=C(Cc1cccs1)NCc1ccc(F)cc1 -3.6%
CCCOc1ccc(C2C(C(=O)c3ccc(C)o3)=C(O)C(=O)N2Cc2cccnc2)cc1 (stereo not given) -5.79%
CCOC(=O)c1c(C)oc2ccc(O)c(CN(C)C)c12 -6.1%
O=c1ccn(Cc2ccccc2Cl)cc1 -4.47%
CC12C(=O)N(CCC(=O)O)C(=O)C1C1C=CC2C1 (stereo not given) -2.37%
O=S(=O)(NCCc1ccncc1)c1cc(Br)ccc1F -3.9%
COc1ccc2c(c1)C(=O)N(c1ccccc1OC)C(=O)C2 -3.87%
CCn1nnc(NC(=O)c2ccccc2Br)n1 -8.93%
CN1CCCC(OC(=O)c2ccc3c(c2)OCCO3)C1 (stereo not given) -4.4%
CC(C)c1nnc(NC(=O)CCC(=O)NCc2ccc3c(c2)OCO3)s1 -5.2%
O=C(O)c1ccc(-n2nc(C(F)(F)F)c3c2-c2ccoc2CC3)cc1 0.39%
Nc1cc(C(=O)O)ccc1Nc1ccccc1 -5.06%
CCOc1ccc(OCc2cccc(C(=O)N3CCCC3)c2)cc1 -4.13%
O=C(O)CCc1ccc(-c2cccs2)n1NC(=O)c1ccco1 0.39%

Test: growth suppression of yeast trafficking mutant, preliminary HTS, modulators of trafficking downstream of Golgi apparatus project, 1536-format plate, OD 615 nm (AID 637; in the data active = inhibition above about 30%)
Details: yeast transport mutant growth, absorbance 615 nm, 18 h; hits give high values

inhibition, inactive:
O=C(CCN1CCOCC1)Nc1ccc2c(c1)CCC2 -4.13%
COc1ccccc1-c1nc(C(F)(F)F)c(OC)o1 17.9%
Nc1c(C(=O)NCCN2CCOCC2)c2nc3ccccc3nc2n1-c1ccc2c(c1)OCO2 6.19%
COc1cccc(C(=O)Nc2ccc(NC(=O)C(C)(C)C)cn2)c1 -0.48%
CCOC(=O)N1CCN(C(=O)Nc2ccc3oc(C)nc3c2)CC1 0%
CCOC(=O)c1nn(-c2sc(C(=O)OC)c(C)c2C(=O)OC)cc1O 3.33%
CCOC(=O)C1=C(C)N(C)C(C)=C(C(=O)OCC)C1c1cccnc1 -1.75%
O=C(Nc1ccc2c(c1)OCO2)OCc1ccccc1 2.22%
Cn1c(=O)[nH]c(=O)c2c1nc(NCCCn1ccnc1)n2Cc1cccc(Br)c1 0.95%
Cn1c(=O)[nH]c(=O)c2c1nc(N1CCNCC1)n2Cc1cccc2ccccc12 4.76%
COc1ccccc1N(CN1CCCC1=O)C(=O)c1c(F)cccc1Cl -0.32%
CCOC(=O)C1CCCN(C(=O)c2cccs2)C1 (stereo not given) 0.48%
CCCCn1c(SCc2cccnc2)nc2c1c(=O)n(C)c(=O)n2C -2.86%
O=C(CCCNS(=O)(=O)c1ccccc1)NCc1ccco1 1.9%
Cc1ccc(-c2[nH]nc3c2C(c2ccoc2)C(C#N)=C(N)O3)cc1C (stereo not given) -1.27%
CSc1nsc(SCC(=O)N2CCc3ccccc32)n1 3.33%
Cc1ccc(NC(=O)CC2Nc3ccccc3NC2=O)cc1Cl (stereo not given) -3.49%
COC(=O)c1c(C(=O)OC)n(CCCN)c2ccc(C)cc12 -1.11%
OCCn1c(CSc2nnc(-c3ccco3)n2-c2ccccc2)nc2ccc(Cl)cc21 -3.97%
Cc1c(O)c(CN2CCCC(C)C2)cc2c3c(c(=O)oc12)CCC3 (stereo not given) -2.38%
Clc1ccccc1-c1nnc2sc(-c3ccccn3)nn12 4.6%
CCCn1c(=N)n(CCOc2ccc(OC)cc2)c2ccccc21 3.49%
COC(=O)c1c(N)sc(C(=O)N2CCOCC2)c1C -5.87%
CC(C(N)=O)N1C(=O)C2C3C=CC(C3)C2C1=O (stereo not given) -2.22%
Cn1c(-c2ccc(F)cc2)cnc1NCc1ccccc1 4.6%
O=C(CCCn1c(=O)c2sccc2n(CC(=O)NCc2ccco2)c1=O)NCc1ccco1 2.54%
O=C(Cc1cccs1)NCc1ccc(F)cc1 3.33%
CCCOc1ccc(C2C(C(=O)c3ccc(C)o3)=C(O)C(=O)N2Cc2cccnc2)cc1 (stereo not given) 1.75%
CCOC(=O)c1c(C)oc2ccc(O)c(CN(C)C)c12 2.22%
O=c1ccn(Cc2ccccc2Cl)cc1 -3.33%
CC12C(=O)N(CCC(=O)O)C(=O)C1C1C=CC2C1 (stereo not given) 2.86%
O=S(=O)(NCCc1ccncc1)c1cc(Br)ccc1F 13.5%
COc1ccc2c(c1)C(=O)N(c1ccccc1OC)C(=O)C2 0.32%
CCn1nnc(NC(=O)c2ccccc2Br)n1 2.86%
CN1CCCC(OC(=O)c2ccc3c(c2)OCCO3)C1 (stereo not given) -2.06%
CC(C)c1nnc(NC(=O)CCC(=O)NCc2ccc3c(c2)OCO3)s1 2.86%
O=C(O)c1ccc(-n2nc(C(F)(F)F)c3c2-c2ccoc2CC3)cc1 -1.43%
Nc1cc(C(=O)O)ccc1Nc1ccccc1 2.38%
CCOc1ccc(OCc2cccc(C(=O)N3CCCC3)c2)cc1 -3.49%
O=C(O)CCc1ccc(-c2cccs2)n1NC(=O)c1ccco1 9.05%
